# Results published in PubChem BioAssay (NCATS).
# Results filed as inconclusive are left out. Entries that show only a call come without a potency. Unmarked numbers belong to inactive results. The source made the active and inactive calls. Calls come from the whole dose curve; as a rule, active = well fitted inhibition curve with a large enough effect; inconclusive = small, poorly fitted or top-dose-only effect; inactive = flat fitted curve, though single readings scatter.
# Tested on: Zika virus NS2B-NS3 protease
# Test: Primary screen GU AMC qHTS for Zika virus inhibitors (AID 1347154); note: nearly all actives have a fitted effect of over 70% in size
# Settings: Zika NS2B-NS3 unlinked protease, AMC fluorogenic substrate; series mostly up to 54.1 µM
# In short: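 Unlinked Zika NS2B hydrophilic domain/NS3 protease domain noncovalent complex (25 nM final) in 10 mM Tris-HCl pH 8.0, 0.01% Tween 20, with AMC peptide substrate. Fluorescence (ex 340, em 450 nm) change over 15 min, room temperature; percent inhibition fitted to 4-parameter Hill equation.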
SMILES,Potency,"activity change, negative = inhibition"
O=C(Oc1ccccc1C(=O)O)c1ccccc1O,inactive,
COC(=O)[C@H]1[C@H]2C[C@@H]3c4[nH]c5cc(OC)ccc5c4CCN3C[C@H]2C[C@@H](OC(=O)COc2ccc(OC)cc2)[C@@H]1OC,inactive,
CC(C)(C)C(=O)NCCCC(=O)O,inactive,
CC1(C)[C@@H]2CC[C@@]1(C)C(=O)C2,inactive,
CO/N=C(\C(=O)N[C@@H]1C(=O)N2C(C(=O)O)=C(CSc3nc(=O)c(O)nn3C)CS[C@H]12)c1csc(N)n1,inactive,
CC(=O)Nc1ccc(/C=N/NC(N)=S)cc1,inactive,
O=c1cc[nH]c(=S)[nH]1,inactive,
CC(=O)Oc1ccc(C2(c3ccc(OC(C)=O)cc3)C(=O)Nc3ccccc32)cc1,inactive,
N[C@@H](CSCCCO)C(=O)O,inactive,
Cc1c(Cl)cccc1Nc1ccccc1C(=O)O,inactive,
COc1cc(C)c(Cc2cnc(N)nc2N)cc1OC,inactive,
Cc1cc(O)cc2c1O[C@](C)(CCC[C@H](C)CCC[C@H](C)CCCC(C)C)CC2,inactive,
CCCCC/C(C=O)=C\c1ccccc1,inactive,
CCN(CC)CCNC(C(=O)OCCC(C)C)c1ccccc1 (centres undefined),inactive,
COc1ccc2cc1Oc1cc3c(cc1OC)CC[N+](C)(C)[C@H]3Cc1ccc(cc1)Oc1c(OC)c(OC)cc3c1[C@@H](C2)[N+](C)(C)CC3,inactive,
O=S(=O)(O)c1cc(I)c(O)c2ncccc12,inactive,
C[C@@H](O)[C@H](N)C(=O)O,inactive,
NS(=O)(=O)c1cc2c(cc1Cl)NC(CSCc1ccccc1)=NS2(=O)=O,inactive,
CC1(C)OC(=O)NC1=O,inactive,
CC(=O)Oc1c(C)c(C)c2c(c1C)CC[C@@](C)(CCC[C@H](C)CCC[C@H](C)CCCC(C)C)O2,inactive,

SMILES,Potency,"activity change, negative = inhibition"
CCN(CC)CCSC(=O)C(c1ccccc1)c1ccccc1,inactive,
O=C1O[C@H](CO)[C@@H](O)[C@H](O)[C@H]1O,inactive,
CC1CC(OC(=O)C(O)c2ccccc2)CC(C)(C)N1C (centres undefined),inactive,
CN1[C@@H]2CC[C@H]1CC(OC(=O)C(O)c1ccccc1)C2 (some centres undefined),inactive,
CCn1cc(C(=O)O)c(=O)c2cnc(N3CCNCC3)nc21,inactive,
O=C(O)Cc1sc(-c2ccccc2)nc1-c1ccc(Cl)cc1,inactive,
CC1(C)Oc2ccc(C#N)cc2[C@@H](N2CCCC2=O)[C@@H]1O,inactive,
NC(=O)N/N=C/c1ccc([N+](=O)[O-])o1,inactive,
C[C@@H]1CC[C@@]2(OC1)O[C@H]1C[C@H]3[C@@H]4CC[C@H]5C[C@@H](O)CC[C@]5(C)[C@H]4CC(=O)[C@]3(C)[C@H]1[C@@H]2C,,-4.75% [at 4.99 µM]
O=C1OC(OC(=O)c2cccnc2Nc2cccc(C(F)(F)F)c2)c2ccccc21 (centres undefined),inactive,
NC(=O)NC(=O)Cc1ccccc1,inactive,
COc1ccccc1O,inactive,
COc1ccc(S(=O)(=O)Nc2nnc(CC(C)C)s2)cc1,inactive,
CC(=O)O[C@@]12CO[C@@H]1C[C@H](O)[C@@]1(C)C(=O)[C@H](O)C3=C(C)[C@@H](OC(=O)[C@H](O)[C@@H](NC(=O)OC(C)(C)C)c4ccccc4)C[C@@](O)([C@@H](OC(=O)c4ccccc4)[C@H]21)C3(C)C,inactive,
CC(O)COc1ccccc1 (centres undefined),inactive,
CC(COc1ccccc1)NC(C)C(O)c1ccc(O)cc1 (centres undefined),inactive,
CCCCCCCCCCCCCCCC(=O)NCCO,inactive,
NS(=O)(=O)c1cc2c(cc1C(F)(F)F)NC(Cc1ccccc1)NS2(=O)=O (centres undefined),inactive,
C=CCn1c(=O)n([C@@H]2O[C@H](CO)[C@@H](O)[C@H]2O)c2nc(N)[nH]c(=O)c21,inactive,
